# Measured values: PubChem BioAssay (NCATS)
# Results filed as inconclusive are left out. Entries that show only a call come without a potency. A number with no mark means an inactive call. Activity calls are given as the source filed them. Unless noted, calls follow the shape of the dose curve; as a rule, active = well fitted curve in the direction sought with a large enough effect; inconclusive = small, poorly fitted or top-dose-only effect, or another doubt; inactive = no such curve, though single readings can be large; an effect the other way counts as inactive or inconclusive.
# Assays:
# [1] = A High-Content qHTS Against Drug Library for the Identification of Small Molecules that Inhibit DYT1 Early Onset Primary Dystonia-Associated Cell Pathology (AID 1645839; calls by dose curve; also: series mostly up to about 46 µM)
# Summary of the method: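 High-content imaging quantified EGFP-TorsinA mislocalization in HEK293-derived cells inducibly expressing DYT1 mutant torsinA, after 48 h exposure to compound given together with tetracycline induction. Cell count served as a toxicity channel alongside %pathology.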
# [2] = biological target: Cytochrome P450 2D6 (Homo sapiens) (UniProt P10635); test: Cytochrome P450 family 2 subfamily D member 6 (CYP2D6) small molecule antagonists: luciferase biochemical (cell-free) qHTS assay (AID 1645840; active = well fitted curve in the direction sought with a large enough effect in the repeat runs; an effect the other way counts as inactive or inconclusive; also: nearly all actives have a fitted effect of over 55% in size; also: potency is read from the fitted curve at half-maximal effect; as to activity change, negative = inhibition: series mostly up to about 57 µM)
# Sequence of Cytochrome P450 2D6 (Homo sapiens) (P10635 whole entry, looked up): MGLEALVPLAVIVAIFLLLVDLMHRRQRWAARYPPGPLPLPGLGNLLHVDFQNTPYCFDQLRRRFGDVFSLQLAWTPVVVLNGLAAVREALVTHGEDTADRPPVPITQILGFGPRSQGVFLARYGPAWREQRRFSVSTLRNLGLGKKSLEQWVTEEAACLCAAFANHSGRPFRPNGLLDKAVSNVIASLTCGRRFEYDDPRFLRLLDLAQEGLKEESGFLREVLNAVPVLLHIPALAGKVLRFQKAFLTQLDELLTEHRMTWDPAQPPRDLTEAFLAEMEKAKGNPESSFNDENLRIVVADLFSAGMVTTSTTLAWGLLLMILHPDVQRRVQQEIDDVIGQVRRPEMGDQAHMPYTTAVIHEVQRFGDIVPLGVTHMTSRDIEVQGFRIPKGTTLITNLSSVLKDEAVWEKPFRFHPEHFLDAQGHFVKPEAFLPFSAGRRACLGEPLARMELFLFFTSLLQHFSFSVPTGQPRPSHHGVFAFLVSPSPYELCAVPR
# Summary of the method: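 P450-Glo CYP2D6 system: proluciferin substrate converted by enzyme to luciferin, read by luminescence proportional to activity. Enzyme-substrate mix with compound 10 min at room temperature, then NADPH regeneration 1 h before detection reagent.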
# [3] = biological target: Cytochrome P450 2C9 (Homo sapiens) (UniProt P11712); test: Cytochrome P450 family 2 subfamily C member 9 (CYP2C9) small molecule antagonists: luciferase biochemical (cell-free) qHTS assay (AID 1645842; active = well fitted curve in the direction sought with a large enough effect in the repeat runs; an effect the other way counts as inactive or inconclusive; also: nearly all actives have a fitted effect of over 55% in size; also: potency is read from the fitted curve at half-maximal effect; as to activity change, negative = inhibition: series mostly up to about 57 µM)
# Sequence of Cytochrome P450 2C9 (Homo sapiens) (P11712 whole entry, looked up): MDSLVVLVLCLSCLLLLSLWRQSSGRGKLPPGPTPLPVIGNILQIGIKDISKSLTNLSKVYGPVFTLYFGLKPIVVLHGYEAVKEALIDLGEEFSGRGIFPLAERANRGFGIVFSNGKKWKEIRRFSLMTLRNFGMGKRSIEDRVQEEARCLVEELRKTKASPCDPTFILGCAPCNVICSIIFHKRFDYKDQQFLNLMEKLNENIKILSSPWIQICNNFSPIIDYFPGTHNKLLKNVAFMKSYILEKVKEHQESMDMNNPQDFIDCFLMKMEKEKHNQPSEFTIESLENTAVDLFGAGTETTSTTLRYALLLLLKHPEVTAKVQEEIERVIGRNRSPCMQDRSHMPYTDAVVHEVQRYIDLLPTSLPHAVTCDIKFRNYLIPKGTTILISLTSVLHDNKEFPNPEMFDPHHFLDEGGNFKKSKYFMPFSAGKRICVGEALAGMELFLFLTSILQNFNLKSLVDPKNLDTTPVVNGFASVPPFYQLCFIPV
# Summary of the method: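 P450-Glo CYP2C9 system: proluciferin substrate with enzyme in mix containing 0.4% BSA, 10 min at room temperature, then NADPH regeneration solution added and incubated 1 h at 37C. Detection reagent stopped reaction; luminescence read after 20 min as RLU.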
# [4] = Primary qHTS for inhibitors of nuclear receptor binding SET domain protein 2 (NSD2) in an isogenic RCH-ACV NSD2 p.E1099K mutant (9B) (AID 1645876); also: nearly all actives have a fitted effect of over 70% in size; also: potency is read from the fitted curve at half-maximal effect
# [5] = Primary qHTS for small molecule stabilizers of the endoplasmic reticulum resident proteome: Secreted ER Calcium Modulated Protein (SERCaMP) assay (AID 1508630)
# Summary of the method: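 The SH-SY5Y reporter protocol was run at 3 concentrations up to 38.3 uM (primary) or 11 concentrations (follow-up): 16 h compound, 100 nM thapsigargin for 4 h, then extracellular luciferase luminescence.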
# [6] = biological target: Rap guanine nucleotide exchange factor 3 (Homo sapiens) (UniProt O95398); test: Confirmatory qHTS for antagonist of cAMP-regulated guanine nucleotide exchange factor 3 (EPAC1) (AID 1645880); also: potency is read from the fitted curve at half-maximal effect; nearly all actives have a fitted effect of over 55% in size
# Sequence of Rap guanine nucleotide exchange factor 3 (Homo sapiens) (O95398 whole entry, looked up): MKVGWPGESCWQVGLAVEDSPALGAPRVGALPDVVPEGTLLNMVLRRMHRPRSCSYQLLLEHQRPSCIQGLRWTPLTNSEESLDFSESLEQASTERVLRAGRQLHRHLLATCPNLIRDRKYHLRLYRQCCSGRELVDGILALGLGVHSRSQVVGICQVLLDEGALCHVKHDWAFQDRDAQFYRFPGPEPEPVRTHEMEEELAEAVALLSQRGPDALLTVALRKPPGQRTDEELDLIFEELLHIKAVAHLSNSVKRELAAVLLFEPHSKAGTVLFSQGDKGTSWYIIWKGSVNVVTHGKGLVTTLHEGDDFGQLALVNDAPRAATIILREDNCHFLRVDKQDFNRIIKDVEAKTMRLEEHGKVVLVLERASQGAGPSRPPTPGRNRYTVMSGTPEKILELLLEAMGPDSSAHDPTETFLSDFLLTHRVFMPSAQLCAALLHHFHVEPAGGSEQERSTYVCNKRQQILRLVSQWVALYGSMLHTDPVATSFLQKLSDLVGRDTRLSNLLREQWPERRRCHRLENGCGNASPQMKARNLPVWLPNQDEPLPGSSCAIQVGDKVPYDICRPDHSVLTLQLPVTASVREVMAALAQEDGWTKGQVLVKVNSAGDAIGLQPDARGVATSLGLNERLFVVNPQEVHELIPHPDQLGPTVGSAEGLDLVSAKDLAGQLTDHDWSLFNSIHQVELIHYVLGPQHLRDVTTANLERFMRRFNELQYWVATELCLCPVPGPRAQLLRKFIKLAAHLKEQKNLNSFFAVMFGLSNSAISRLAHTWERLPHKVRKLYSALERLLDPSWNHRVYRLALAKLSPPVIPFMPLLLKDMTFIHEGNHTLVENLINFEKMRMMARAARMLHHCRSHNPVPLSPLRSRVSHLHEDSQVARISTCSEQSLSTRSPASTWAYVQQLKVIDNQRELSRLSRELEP
# Summary of the method: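 Released BODIPY-GDP fluoresces less than Rap1-bound BODIPY-GDP; the signal is followed at 480/540 nm at 5-min intervals over 30 min, after 5 min at room temperature. Reactions contain 100 nM EPAC1, 250 nM RAP1B-BODIPY-GDP and 50 uM GDP; results are normalized to ATA and DMSO.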
# [7] = biological target: Rap guanine nucleotide exchange factor 3 (Homo sapiens) (UniProt O95398); test: Confirmatory qHTS for agonist of cAMP-regulated guanine nucleotide exchange factor 3 (EPAC1) (AID 1645881);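 also: EPAC1 catalysed release of BODIPY-GDP from Rap1B seen as fluorescence loss; nearly all actives have a fitted effect of over 75% in size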
# [8] = biological target: Rap guanine nucleotide exchange factor 4 (Homo sapiens) (UniProt Q8WZA2); test: Confirmatory qHTS for agonist of cAMP-regulated guanine nucleotide exchange factor 4 (EPAC2) (AID 1645884);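 also: nucleotide exchange releases bodipy-GDP from Rap1 and this lowers its fluorescence; nearly all actives have a fitted effect of over 65% in size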
# Sequence of Rap guanine nucleotide exchange factor 4 (Homo sapiens) (Q8WZA2 whole entry, looked up): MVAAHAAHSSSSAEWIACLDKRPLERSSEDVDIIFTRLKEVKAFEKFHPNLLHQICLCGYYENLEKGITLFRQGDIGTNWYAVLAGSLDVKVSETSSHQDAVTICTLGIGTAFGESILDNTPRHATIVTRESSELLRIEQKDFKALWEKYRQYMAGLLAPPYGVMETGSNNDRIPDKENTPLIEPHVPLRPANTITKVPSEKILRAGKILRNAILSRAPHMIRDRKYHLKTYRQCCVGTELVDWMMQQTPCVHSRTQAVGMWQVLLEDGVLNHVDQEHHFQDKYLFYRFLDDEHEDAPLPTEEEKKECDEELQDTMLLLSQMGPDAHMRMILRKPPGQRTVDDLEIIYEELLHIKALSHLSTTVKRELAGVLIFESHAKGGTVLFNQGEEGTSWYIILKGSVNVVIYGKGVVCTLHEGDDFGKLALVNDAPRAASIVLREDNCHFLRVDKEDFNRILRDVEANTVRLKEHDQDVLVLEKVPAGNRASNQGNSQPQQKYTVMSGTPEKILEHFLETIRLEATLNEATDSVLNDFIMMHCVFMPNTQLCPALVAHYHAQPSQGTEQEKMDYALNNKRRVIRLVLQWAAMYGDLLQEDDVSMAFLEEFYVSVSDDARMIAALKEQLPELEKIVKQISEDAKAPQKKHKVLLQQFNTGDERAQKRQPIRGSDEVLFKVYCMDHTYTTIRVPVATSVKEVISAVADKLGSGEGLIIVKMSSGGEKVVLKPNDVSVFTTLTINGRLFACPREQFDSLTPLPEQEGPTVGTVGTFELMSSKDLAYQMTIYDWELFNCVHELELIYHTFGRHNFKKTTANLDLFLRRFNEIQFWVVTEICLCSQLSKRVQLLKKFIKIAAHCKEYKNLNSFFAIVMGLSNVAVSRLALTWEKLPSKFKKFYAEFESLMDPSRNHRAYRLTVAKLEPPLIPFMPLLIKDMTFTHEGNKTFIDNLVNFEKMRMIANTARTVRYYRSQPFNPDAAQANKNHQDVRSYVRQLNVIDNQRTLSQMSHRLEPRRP
# [9] = biological target: Rap guanine nucleotide exchange factor 4 (Homo sapiens) (UniProt Q8WZA2); test: Confirmatory qHTS for antagonist of cAMP-regulated guanine nucleotide exchange factor 4 (EPAC2) (AID 1645885); also: potency is read from the fitted curve at half-maximal effect; nearly all actives have a fitted effect of over 25% in size
# [10] = biological target: Cytochrome P450 3A4 (Homo sapiens) (UniProt P08684); test: Cytochrome P450 family 3 subfamily A member 4 (CYP3A4) small molecule antagonists: luciferase qHTS assay (AID 1645841; active = well fitted curve in the direction sought with a large enough effect in the repeat runs; an effect the other way counts as inactive or inconclusive; also: nearly all actives have a fitted effect of over 45% in size)
# Sequence of Cytochrome P450 3A4 (Homo sapiens) (P08684 whole entry, looked up): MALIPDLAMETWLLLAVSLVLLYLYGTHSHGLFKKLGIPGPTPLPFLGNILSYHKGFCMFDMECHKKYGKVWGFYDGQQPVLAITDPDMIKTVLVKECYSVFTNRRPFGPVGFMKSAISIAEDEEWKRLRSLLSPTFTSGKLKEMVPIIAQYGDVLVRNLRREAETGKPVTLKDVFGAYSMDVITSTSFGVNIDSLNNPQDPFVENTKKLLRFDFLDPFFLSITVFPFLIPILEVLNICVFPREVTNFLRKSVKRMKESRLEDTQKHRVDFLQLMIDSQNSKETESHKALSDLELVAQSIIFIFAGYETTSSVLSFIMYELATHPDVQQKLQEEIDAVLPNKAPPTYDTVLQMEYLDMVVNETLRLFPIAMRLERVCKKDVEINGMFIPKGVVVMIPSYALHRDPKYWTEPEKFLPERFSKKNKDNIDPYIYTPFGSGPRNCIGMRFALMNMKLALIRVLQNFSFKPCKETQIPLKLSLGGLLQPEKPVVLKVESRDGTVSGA
# Summary of the method: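 Luminescent CYP3A4 activity readout: compounds plus enzyme-substrate mix 10 min at room temperature, reaction started with NADPH regenerating system for 1 h, stopped with detection reagent, read after 20 min. Ketoconazole served as control.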
# [11] = NCATS anti-infectives library activity on HEK293 viability as a counter-qHTS vs the C. elegans viability qHTS (AID 1745854);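 also: HEK293 cells exposed to compounds for 24 hr before the viability read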
# Summary of the method: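 Counter-screen for cytotoxicity: HEK293, 24 hr, 37C, compounds up to 41.7 uM final (a dilution series, 1:5). Readout CellTiter-Glo luminescence, 10 min RT. Digitonin control, […] uM final.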
# [12] = Viability counterscreen for antagonist of constitutive androstane receptor (CAR) against the NCATS DSHEA and TCM libraries (AID 1794837);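 also: compound exposure lasted 24 h before viability reading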
# Summary of the method: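 Fluorescence from CellTiter-Fluor reports live-cell protease activity in HepG2-CYP2B6-hCAR cells treated for 24 h with substances alongside 48 uM CITCO.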
# [13] = Viability counterscreen for agonist of constitutive androstane receptor (CAR) against the NCATS DSHEA and TCM libraries (AID 1794838);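 also: cells exposed to compound for 24 h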
# Summary of the method: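 In agonist mode, PK11195 is added at 0.75 uM final to HepG2-CYP2B6-hCAR cells dosed with test substances. Cultures incubate 24 h at 37C before a protease-based fluorogenic viability readout.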
# [14] = biological target: Nuclear receptor subfamily 1 group I member 3 (Homo sapiens) (UniProt Q14994); test: Primary qHTS for agonist of constitutive androstane receptor (CAR) against the NCATS DSHEA and TCM libraries (AID 1794839);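 also: HepG2 cells expressing human CAR with a CYP2B6 reporter plus PK11195 antagonist; luciferase reporter luminescence read with ONE-Glo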
# Sequence of Nuclear receptor subfamily 1 group I member 3 (Homo sapiens) (Q14994 whole entry, looked up): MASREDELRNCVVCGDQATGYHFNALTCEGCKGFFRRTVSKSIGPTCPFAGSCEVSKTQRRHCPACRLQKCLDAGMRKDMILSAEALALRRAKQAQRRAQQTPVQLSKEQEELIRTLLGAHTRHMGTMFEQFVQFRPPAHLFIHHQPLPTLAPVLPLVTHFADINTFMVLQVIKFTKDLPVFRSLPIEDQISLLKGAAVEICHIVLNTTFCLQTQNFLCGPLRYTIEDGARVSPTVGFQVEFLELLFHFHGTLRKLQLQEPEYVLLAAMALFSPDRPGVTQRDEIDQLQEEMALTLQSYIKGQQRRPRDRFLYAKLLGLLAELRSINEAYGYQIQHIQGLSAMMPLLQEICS
# Summary of the method: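 Cells stably carrying hCAR and a CYP2B6 reporter (HepG2 background) are seeded and allowed 5 h to adhere. Substances at multiple concentrations are added alongside 0.75 µM PK11195, and luciferase signal is measured after 24 h.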
# [15] = Primary qHTS for inhibitors of nuclear receptor binding SET domain protein 2 (NSD2) in an RCH-ACV wild type WT cells (2C) (AID 1645877); also: nearly all actives have a fitted effect of over 70% in size; also: potency is read from the fitted curve at half-maximal effect
compound,measurement,setting,value
CCN(CC)CCOC(=O)C1(c2ccccc2)CCCC1,Potency,[1],inactive
same,Potency,[2],2.19 µM (active)
same,Potency,[3],inactive
same,Potency,[4],inactive
CC1(COc2ccc(CC3SC(=O)NC3=O)cc2)CCCCC1 (configuration not stated),Potency,[5],inactive
same,Potency,[6],49.8 µM (active)
same,outcome,[7],inactive
same,outcome,[8],inactive
same,Potency,[9],44.1 µM (active)
CCOC(=O)[C@@](C)(N)Cc1ccc(O)c(O)c1,Potency,[1],inactive
same,Potency,[2],7.76 µM (active)
CCN[C@@H]1C[C@H](N)[C@@H](OC2OC(CN)=CCC2N)[C@H](O)[C@H]1O[C@H]1OC[C@](C)(O)[C@H](NC)[C@H]1O (some centres not stated),"% pathology change, negative = correction",[1],3.5% [at 0.369 µM]
same,"activity change, negative = inhibition",[2],2.45% [at 0.91 µM]
same,"activity change, negative = inhibition",[3],10% [at 0.91 µM]
same,outcome,[4],inactive [at 0.588 µM]
CCCCCCCCCCCCCC(=O)OC(C)C,Potency,[1],inactive
same,Potency,[2],inactive
same,Potency,[3],inactive
same,Potency,[4],inactive
CN1CCN(C2=Nc3ccccc3Sc3ccc(Cl)cc32)CC1,Potency,[1],inactive
same,Potency,[2],15.5 µM (active)
same,Potency,[3],inactive
OCCOCCN1CCN(C2=Nc3ccccc3Sc3ccccc32)CC1,Potency,[1],inactive
same,Potency,[2],inactive
same,Potency,[3],inactive
same,Potency,[4],inactive
O=C(O)C1(C(=O)O)CCC1.[NH2-].[NH2-].[Pt+2],Potency,[1],inactive
same,Potency,[2],19.5 µM (active)
same,Potency,[10],inactive
NC1CCN(c2nc3c(cc2F)c(=O)c(C(=O)O)cn3-c2ccc(F)cc2F)C1 (configuration not stated),Potency,[1],inactive
same,Potency,[2],inactive
same,Potency,[3],inactive
C[C@]12CCC(=O)C=C1C=C[C@@H]1[C@@H]2CC[C@@]2(C)[C@H]1CC[C@@]21CCC(=O)O1,Potency,[1],inactive
same,Potency,[2],inactive
O=C(O)Cc1csc(-c2ccc(Cl)cc2)n1,Potency,[1],inactive
same,Potency,[2],inactive
same,Potency,[3],inactive
same,Potency,[4],inactive
C[C@H]1[C@H]2CC[C@H]3[C@@H]4CC=C5C[C@@H](N(C)C)CC[C@]5(C)[C@H]4CC[C@]23CN1C,"activity change, negative = cytotoxicity",[11],-25.4% [at 8.35 µM]
CC(C)Nc1cccnc1N1CCN(C(=O)c2cc3cc(NS(C)(=O)=O)ccc3[nH]2)CC1,outcome,[11],inactive
CCCCCCCCCCCCCCCC(=O)O,outcome,[12],inactive
same,outcome,[13],inactive
same,outcome,[14],inactive
O=C(Nc1ccccc1)OCC(CN1CCCCC1)OC(=O)Nc1ccccc1 (configuration not stated),Potency,[2],0.155 µM (active)
same,Potency,[3],13.8 µM (active)
same,outcome,[11],inactive
C=C[C@H]1CN2CC[C@H]1C[C@@H]2[C@@H](O)c1ccnc2ccc(OC)cc12,Potency,[3],inactive
same,Potency,[15],inactive
same,outcome,[11],inactive
CN1CCN(CCC(=O)N2c3ccccc3Sc3ccc(C(F)(F)F)cc32)CC1,Potency,[2],0.0347 µM (active)
same,Potency,[3],inactive
same,Potency,[4],15 µM (active)
same,Potency,[15],23.7 µM (active)
CO[C@H]1C=CO[C@@]2(C)Oc3c(C)c(O)c4c(O)c(c(/C=N/N5CCN(C)CC5)c(O)c4c3C2=O)NC(=O)/C(C)=C\C=C[C@H](C)[C@H](O)[C@@H](C)[C@@H](O)[C@@H](C)[C@H](OC(C)=O)[C@@H]1C,Potency,[2],inactive
same,outcome,[7],inactive
same,outcome,[8],inactive
same,Potency,[9],44.1 µM (active)
